Source: the supplement of paper PMC10477191
± gives the standard deviation of the averaged measurements.

The compounds below were run on Drosophila virilis antennal basiconic sensillum AB1 (assay: odor-evoked OSN spike response (post minus pre-stimulus); higher = stronger neuronal excitation). Conditions: odor dilution: 10^-4.
Method: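 Single sensillum recordings from antennal basiconic sensilla of D. virilis. A 500 ms pulse of odorant (10^-4 in mineral oil or DMSO) was delivered; the response is the change in spike frequency between the 1 s pre- and post-stimulus windows (spikes/s).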

| SMILES | odor-evoked OSN spike response [spikes/s] |
| --- | --- |
| CC(C)=O [acetone] | 73.5 ± 24 |
